Tests used:
Assay in all cases: PBM binding z-score (relative to random genomic background probes); higher = stronger binding; sequences stand for … in GC…GCGATTGACAGCGTAGAATGAAGG
[1] = system: PPARg:RXRa DBDmut IVT, anti-RXR (DBD mutation: RXRa K156A/R161A, NR concentration 270 nM, RXRa partner concentration 90 nM)
In short: (§1)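 Binding buffer was PBS pH 7.4 with 2% milk, 0.02% Triton X-100, 1 mM DTT, 0.2 mg/mL BSA and 0.4 mg/ml salmon testes DNA. In it, ligand-free nuclear receptor dimers were incubated 1 h on custom Agilent 4×180K protein-binding microarrays carrying double-stranded probes. Antibodies against each partner (one per run) detected binding, and z-scores were calculated against random background probes after regression normalization of scanned fluorescence.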

[2] = system: PPARg:RXRa IVT, anti-PPARg (NR concentration 270 nM, RXRa partner concentration 90 nM)
In short: as §1

[3] = system: PPARg DBDmut:RXRa IVT, anti-PPARg (DBD mutation: PPARg1 K132A/R137A, NR concentration 270 nM, RXRa partner concentration 90 nM)
In short: as §1

[4] = system: PPARg DBDmut IVT, anti-PPARg (DBD mutation: PPARg1 K132A/R137A, NR concentration 270 nM)
In short: as §1

[5] = system: PPARg homodimer (NR concentration 180 nM)
In short: as §1

[6] = system: PXR:RXRa (NR concentration 270 nM, RXRa partner concentration 90 nM)
In short: as §1

[7] = system: PXR homodimer (NR concentration 270 nM)
In short: as §1

[8] = system: RARa:RXR (NR concentration 270 nM, RXRa partner concentration 90 nM)
In short: as §1

[9] = system: RARa homodimer (NR concentration 270 nM)
In short: as §1

[10] = system: RARb:RXRa (NR concentration 270 nM, RXRa partner concentration 90 nM)
In short: as §1

[11] = system: RARb homodimer (NR concentration 270 nM)
In short: as §1

[12] = system: RARg:RXRa (NR concentration 270 nM, RXRa partner concentration 90 nM)
In short: as §1

[13] = system: RARg homodimer (NR concentration 270 nM)
In short: as §1

[14] = system: RXRa DBDmut IVT, anti-RXR (DBD mutation: RXRa K156A/R161A, NR concentration 90 nM)
In short: as §1

[15] = system: RXRa homodimer (NR concentration 180 nM)
In short: as §1

[16] = system: THRa:RXRa (NR concentration 90 nM, RXRa partner concentration 90 nM)
In short: as §1

[17] = system: THRa homodimer (NR concentration 90 nM)
In short: as §1

[18] = system: VDR homodimer (NR concentration 270 nM)
In short: as §1

Sequence	PBM binding z-score [1]	PBM binding z-score [2]	PBM binding z-score [3]	PBM binding z-score [4]	PBM binding z-score [5]	PBM binding z-score [6]	PBM binding z-score [7]	PBM binding z-score [8]	PBM binding z-score [9]	PBM binding z-score [10]	PBM binding z-score [11]	PBM binding z-score [12]	PBM binding z-score [13]	PBM binding z-score [14]	PBM binding z-score [15]	PBM binding z-score [16]	PBM binding z-score [17]	PBM binding z-score [18]
CCTGCCAGGTCATGGTCAGCTAATCTACAGTATG	2.15	2.35	-0.561	-0.338	1.2	2.16	0.231	2.61	-0.0161	3.78	3.28	4.12	4.46	1.81	3.17	3.64	2.48	0.972
GTTACAGGGTCAGCTAGAGGCCAGAGTATGGAAA	1.9	2.79	0.0715	-0.0967	2.41	3.39	0.141	3.88	0.709	4.27	3.54	6.82	5.21	1.4	4.47	3.11	0.599	1.01
CCTGTTAGTTGACCATAAGGGCAACCGAAGCTCG	0.268	0.863	0.531	0.804	1.39	0.426	0.794	0.804	1.03	1.74	2.14	1.2	0.916	0.329	0.511	1.88	1.5	0.539
TAGCCTAGGTCATGGGCCAGTCTACCACGCGAAC	1.64	3.21	0.44	0.137	1.7	1.48	-0.884	2.52	-0.257	3.74	2.8	4.32	4.43	-0.0274	3.69	2.93	1.09	0.0195
GCTAGCAGGCAATTTGGGTCACTCAATGACGGGC	2.45	2.92	0.145	-1.09	-0.111	0.273	-0.523	1.08	-0.688	0.971	1.55	0.628	0.847	-0.416	0.683	2.76	0.687	-0.322
ACTCGCAGGCCAAGGGTCACTCAAGATTAGTCCG	0.79	2.88	-0.175	0.18	2.03	3.45	-0.231	4.23	0.673	3.6	3.81	4.36	3.98	1.03	3.97	2.95	0.204	0.901
CCTCGTAGGACAACAGGAGGTCAGAGCTGCCAGA	0.397	0.633	-0.938	-1.38	1.75	2.08	0.26	2.37	0.699	2.56	3.16	3.05	3	0.577	2	2.51	0.709	0.704
CCTTACGGATCAAGGTTATAGCACGGGTGGTACG	-0.655	0.0573	-0.059	0.154	0.562	0.548	0.798	0.636	1.03	0.891	0.857	0.538	0.518	-0.178	0.793	1.16	0.694	0.886
CAAACTAGGTCAAGAGGTCACAGTCCGCTTCCCG	8.51	8.53	3.61	2.62	6.23	5.99	1.56	7.64	2.8	5.67	5.76	7.87	7.83	2.79	7.55	4.57	3.21	3.7
TCTCGGAGGACACGAAAGTTCAGAGCTCGACATC	1.71	-0.0575	-0.141	-0.597	0.949	3.3	2.7	1.27	0.226	2.78	3.16	2.2	3.44	1.32	1.14	2.22	0.943	2.55
GCTGCTAGGTCAACCGATGGTCAGCTAAAGCTCG	4.93	4.21	-0.16	-0.394	1.63	1.43	-0.956	2.99	-0.609	4.22	3.51	5.42	5.15	1.31	3.11	2.71	0.689	-0.333
GCTAGTTGTTCAGTAAAAGGTCACACACCGGTCG	0.391	1.95	0.53	0.109	3.86	4.88	1.13	5.29	2.41	3.91	5.07	4.7	4.28	0.628	5.06	3.39	1.77	1.84
GCCTACGGGTCAAAGGTTATAGCATGAATAGAAT	2.12	4.99	1.03	0.485	1.95	6.12	0.219	8.24	0.254	4.34	3.15	6.82	4.24	1.55	9.55	3.62	-0.143	1.08
CGTCAAAGTTCAACTAAGGTAACCTAAAGCACGC	0.618	2.35	0.979	1.12	5.46	6.07	4.78	5.01	2.75	5.31	4.36	6.08	6.64	4.81	4.92	5.31	2.1	4.48
